# Inconclusive results are not listed. A number with no mark means an inactive call. Calls follow the shape of the dose curve; as a rule, active = well fitted cell-killing curve with a large enough effect; inconclusive = small, poorly fitted or top-dose-only effect, or effect the other way; inactive = flat fitted curve, though single readings scatter.
# Tested on: C33A
# Assay: Primary qHTS to identify gynecologic anti-cancer compounds using libraries of approved drugs and bioactive compounds (AID 1345084); also: nearly all actives have a fitted effect of over 55% in size
# Settings: Gynecologic cancer cell panel viability, ATPlite luminescence, 48 h; series mostly up to 57.5 µM; activity change, negative = cytotoxicity: at the top concentration
# Summary of the method: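 Measured: luminescence after ATPlite addition (15 min, RT). Exposure: 48 h, 37 C, 5% CO2.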
# % is scaled to controls: 0 for no effect and ±100 for the full control effect.
row,Structure (SMILES),"activity change, negative = cytotoxicity"
1,COC(=O)C1=CO[C@@H](O[C@@H]2O[C@H](CO[C@@H]3O[C@H](CO)[C@@H](O)[C@H](O)[C@H]3O)[C@@H](O)[C@H](O)[C@H]2O)[C@@H]2C(CO)=CC[C@H]12,14.2% [at 25.3 µM]
2,CSCC1OC(n2cnc3c(=O)[nH]cnc32)C(O)C1O (centres undefined),0.97%
3,COc1cc(C)c(C(=O)OC2C(C)OC(OC3CCC(C)C4C3C=C(C)C3/C(C)=C\CC/C(C)=C/C5(C)C=C(C(=O)O)C(C)CC56OC(=O)/C(=C(\O)C34C)C6=O)C(O)C2O)c(OC)c1 (centres undefined),17.6% [at 11.6 µM]
4,OC[C@H]1O[C@@H](OCc2ccccc2)[C@H](O[C@@H]2OC[C@@H](O)[C@H](O)[C@H]2O)[C@@H](O)[C@@H]1O,4.86% [at 25.3 µM]
5,Nc1ccc(-n2nc(C(F)(F)F)cc2C(F)(F)F)cc1,8.41%
6,Oc1ccc(CC2NCCc3cc(O)c(O)cc32)cc1 (centres undefined),3.29%
7,NCCCCN(Cc1nc2ccccc2[nH]1)[C@H]1CCCc2cccnc21,6.35% [at 25.3 µM]
8,C/C(=C\C1CCC(C)C2CCC3(C)OC123)C(=O)O (centres undefined),9.52%
9,CC1=C2C3OC(=O)C(C)C3(O)CCC2(C)CCC1 (centres undefined),3.07%
10,O=C(N[C@H](Cc1ccccc1)C(=O)O)c1sc2cc(F)ccc2c1Cl,14.7%
11,CC(=O)c1ccc(O[C@@H]2O[C@H](CO[C@@H]3OC[C@@H](O)[C@H](O)[C@H]3O)[C@@H](O)[C@H](O)[C@H]2O)cc1,2.66% [at 25.3 µM]
12,C=C1C[C@H](O)[C@@H](O)[C@@]2(C)C1[C@@H](O)[C@H]1OC(=O)C3[C@@H](C)[C@@H](O)[C@H](O)C2[C@]31C (some centres undefined),-3.64% [at 38.5 µM]
13,CCCC/C=C\CCCCCc1cc(=O)c2ccccc2n1C,2.26% [at 38.5 µM]
14,Cn1cc(Nc2cnccc2C(=O)O)c2cccnc21,9.14%
15,C[C@H]1[C@H](C)C[C@@H](C(=O)O)C2CC[C@]3(C)C(=CC[C@@H]4[C@@]5(C)CC[C@H](O)C(C)(C)[C@@H]5CC[C@]43C)[C@@H]21 (some centres undefined),-0.466%
16,C=CC(C)(O)CC/C=C(\C)C(=O)O[C@@H]1[C@@H](O)[C@H](OC(C)(C=C)CC/C=C(\C)C(=O)O)O[C@H](CO)[C@H]1OC(=O)/C(C)=C/CCC(C)(O)C=C (some centres undefined),-4.07% [at 25.3 µM]
17,CC1(C)CC[C@]2(C(=O)O[C@@H]3O[C@H](CO)[C@@H](O)[C@H](O)[C@H]3O)CC[C@]3(C)C(=CCC4[C@@]5(C)CC[C@H](O[C@@H]6O[C@H](C(=O)O)[C@@H](O)[C@H](O)[C@H]6OC6OC(CO)C(O)C(O)C6O)C(C)(C)C5CC[C@]43C)[C@@H]2C1 (some centres undefined),0.935% [at 11.6 µM]
18,COc1cccc(C)c1C(=O)O[C@@H]1C[C@H](O[C@H]2[C@H](O)C[C@H](O[C@@H]3CCC[C@H]4[C@H]3C=C[C@@H]3CCCC/C=C/[C@H]5C=C(C(=O)O)[C@@H](C)C[C@@]56OC(=O)C(=C6O)OC(=O)[C@@]34C)O[C@@H]2C)O[C@H](C)[C@H]1O,10.8% [at 11.6 µM]
19,CC(C)CC(=O)OC[C@@]1(O)C[C@@]23CC[C@H]4[C@@](C)(CCC[C@@]4(C)C(=O)O)[C@@H]2CC[C@@H]1C3,-7.68% [at 25.3 µM]
20,C=C[C@H]1[C@H](O[C@@H]2O[C@H](CO)[C@@H](O)[C@H](O)[C@H]2O)OC=C(C(=O)OC)[C@H]1CC=O,-2.2% [at 38.5 µM]
21,C=C1C(=O)OC2CC(COC(=O)C(C)C)=C(C(C)CCCOC(C)=O)[C@@H](OC(C)=O)C12 (some centres undefined),-3.88% [at 25.3 µM]
22,CC1=C2C(=O)C=C(CO[C@@H]3O[C@H](CO)[C@@H](O)[C@H](O)[C@H]3O)[C@@H]2[C@H]2OC(=O)[C@H](C)[C@@H]2[C@@H](O)C1,0.593% [at 25.3 µM]
23,C=C1C(=O)O[C@@H]2CC(C)=C([C@@H](C)CCCOC(C)=O)[C@@H](O)[C@H]12,12.9% [at 38.5 µM]
24,CC1=COC(OC2OC(CO)C(O)C(O)C2O)C2C(CO)CC(OC(=O)/C=C/c3ccc(O)cc3)C12 (centres undefined),-1.11% [at 25.3 µM]
25,COc1cccc(OC)c1-c1ccc(C[C@H](NC(=O)c2c(Cl)cccc2Cl)C(=O)O)cc1,10.2%
26,C/C=C/C(=O)OC1/C=C/C(O)C(OC(C)=O)CCC(=O)OC1C (centres undefined),4.46% [at 38.5 µM]
27,CC1(C)[C@H]2C[C@H](C/C=C\CCCC(=O)O)[C@@H](NC(=O)c3csc4ccc(O)cc34)[C@@H]1C2,3.86%
28,CC(=O)/C=C/C1C(C)CC(O[C@@H]2O[C@H](CO)[C@@H](O)[C@H](O)[C@H]2O)CC1(C)C (some centres undefined),-0.133% [at 38.5 µM]
29,COC(=O)c1ccccc1O[C@@H]1O[C@H](CO[C@@H]2OC[C@@H](O)[C@H](O)[C@H]2O)[C@@H](O)[C@H](O)[C@H]1O,5.09% [at 25.3 µM]

# Source: PubChem BioAssay (NCATS)
